A selection: hits, their analogues and other compounds. The true share with any hit is near 1.4%.
MenB inh – Mtb MenB enzyme inhibition; hit rate 0.43% among 100,000; MenB enzyme assay, absorbance read-out; inhibition, % (no concentration beside the values); in the data active = inhibition above about 21%, passing the limit was not always enough
Polio RdRp inh – inhibitors of poliovirus RNA polymerase binding and polymerization; P03300; poliovirus polymerase elongation, fluorescence polarization; stronger effect = lower value; % elongation, % (compound at 16.7 µg/mL); hit rate 0.66% among 150,000; AID 588519; in the data active = % elongation below about 90%
MbtI inh – MbtI salicylate synthase inhibition | AID 493033 | P9WFX0 | purified MbtI enzyme, fluorescence intensity read-out | hit rate 0.89% among 100,000 | inhibition, % (test concentration not listed); in the data active = inhibition mostly above about 56%, no sharp cut-off; inactive = mostly below about 77%
Target sequence (P9WFX0 whole entry, looked up): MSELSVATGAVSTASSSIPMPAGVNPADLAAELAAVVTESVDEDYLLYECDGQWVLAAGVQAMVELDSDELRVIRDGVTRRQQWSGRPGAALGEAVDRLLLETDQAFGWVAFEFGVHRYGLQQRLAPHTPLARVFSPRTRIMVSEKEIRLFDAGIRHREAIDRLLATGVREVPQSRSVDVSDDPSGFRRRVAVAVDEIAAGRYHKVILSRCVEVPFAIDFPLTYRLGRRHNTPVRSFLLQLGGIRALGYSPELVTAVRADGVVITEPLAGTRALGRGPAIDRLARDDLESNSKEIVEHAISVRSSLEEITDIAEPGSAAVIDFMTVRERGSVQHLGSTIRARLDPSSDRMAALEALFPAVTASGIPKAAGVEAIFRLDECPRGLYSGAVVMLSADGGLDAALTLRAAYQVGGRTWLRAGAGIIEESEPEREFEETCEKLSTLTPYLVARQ
Active calls of the source: *; · = no result given.

SMILES	MenB inh	Polio RdRp inh	MbtI inh
CC(=O)Oc1ccc(-c2ccc(C(=O)O)cc2)cc1C	·	103	-10
O=C(Cn1cc(SCc2ccc(C(F)(F)F)cc2)c2ccccc21)N1CCCCC1	·	44*	·
CC(C)Cn1cc(NC(=O)NCc2ccc(Cl)cc2)c2ccccc2c1=O	·	106	·
COc1cc(Cl)c(C)cc1NC(=S)N(Cc1ccccc1C)CC1CCC(C(=O)O)CC1 (centres undefined)	-11	98	52*
COc1cc(NC(=O)C(F)(F)F)c(OC)cc1Br	33*	102	-7
CN=c1scc(-c2ccc3c(c2)NC(=O)CO3)n1/N=C/c1ccc(C#N)cc1	-14	102	-12
O=S(=O)(CCc1ccccc1)c1ccccc1	26*	100	-3
COc1cccc2[nH]ccc12	8	102	-14
O=c1[nH]c(=S)[nH]c(O)c1-c1ccccc1	-56	101	85*
OC(c1ccccc1)c1cccc(C(F)(F)F)c1 (centres undefined)	-17	99	1
O=C(CSc1ccccc1C(=O)N1CCN(c2ncccn2)CC1)NC12CC3CC(CC(C3)C1)C2	-2	101	2
CN(C)S(=O)(=O)c1ccc(C(=O)Oc2cc(=O)[nH]c3ccccc23)cc1	-42	89*	-152
O=C1N/C(=N\Nc2ccccc2)S/C1=C\c1ccccc1	-36	108	80*
CC1(C)Cc2c(C#N)c(N)sc(=S)c2CO1	-32	99	37
O=C1c2ccccc2C(=O)N1OCCOCCON1C(=O)c2ccccc2C1=O	-15	102	-10
O=C(CCc1c[nH]c2ccccc12)OCC(=O)c1cc2c3c(c1)CC(=O)N3CCC2	-9	105	-2
COc1ccc2oc(C(=O)OCC(=O)c3ccc(F)cc3)c(C)c2c1	9	105	16
Cc1ccc(S(=O)(=O)NC(=O)NC2CC(C)(C)NC(C)(C)C2)cc1	-17	105	-7
CCC(CO)NC(=S)Nc1ccccc1C (centres undefined)	-8	108	·
Cc1nc(CC(=O)N2CCN(C/C=C/c3ccccc3)CC2)cs1	-12	106	-4
CC1C(=O)NN=C1C(=O)N/N=C\c1cccnc1 (centres undefined)	35*	99	37
O=C(Nc1ccccc1C(=O)NCc1ccco1)c1ccc(Cl)cc1	-27	102	-13
O=C(NCO)c1ccccc1Cl	-13	99	-18
COc1ccc(C)cc1NS(C)(=O)=O	-48	105	-16
O=C(O)c1ccccc1CSc1nc2cc(Cl)ccc2o1	14	94	21
SMILES	MenB inh	Polio RdRp inh	MbtI inh
O=C1C=CC(=O)N1c1ccccc1F	-20	104	100*
CCCCNC(=O)CN1CCN(Cc2cccc(OCC)c2OC)CC1	7	88*	-6
c1ccc(OCCSc2nc3ccccc3[nH]2)cc1	-1	101	-1
Cc1cc(F)c(F)c(C(=O)N2CCCCCC2)c1Cl	34*	103	2
COCc1c(CN)cnc(C)c1N	-62	104	77
COC(=O)c1c(-c2cccs2)csc1NC(=O)c1cc(OC)cc(OC)c1	·	71*	·
COc1ccc(CN2CCN(C3=NS(=O)(=O)C(c4ccc(Cl)cc4)=C3C)CC2)c(OC)c1OC	-15	102	10
CC1=CC2=NS(=O)(=O)CCN2C=C1	-1	96	99
O=C(COc1ccc2c3c(c(=O)oc2c1)CCC3)c1ccc(N2CCCC2)cc1	-22	101	-10
O=C(COC(=O)c1cc2ccccc2oc1=O)Nc1ncccn1	-21	88*	-96
Clc1ccc(CNc2ccc3c(c2)OCCO3)c(Cl)c1	-11	102	·
Cc1ccc(C)c(N2CCN(c3cc(C)nn4cnnc34)CC2)c1	-39	104	-1
CC(=O)NC(=S)Nc1cccc(C)c1	-16	101	6
CSC(SC)=C(C#N)S(C)(=O)=O	18	101	68*
CCn1c(N)c(C(=O)NC)sc1=S	-21	97	87*
CCN1C(=O)/C(=C\C=C2/N(CC)c3ccc(C(=O)OC)cc3N2CC)SC1=S	-28	82	10
C=C(C)CSc1n[nH]c(=S)s1	4	96	100
OCn1c2ccccc2c2cc(Cl)ccc21	-14	100	82
O=C(CSC1=NCCN1)C1COc2ccccc2O1 (centres undefined)	84*	101	22
CCOC(=O)c1c(N)sc(C(=O)N2CCOCC2)c1C	-1	105	·
Clc1nc(Cl)nc(NCCC2=CCCCC2)n1	17	78*	8
CN(C)C(=O)COC(=O)c1cc2ccccc2oc1=O	-23	103	41
COc1ccc2c(c1)Cc1sc(NC(=O)c3cccc(Br)c3)nc1-2	·	97	·
Nc1ccc2c(c1)OC1(O)c3ccccc3C(=O)C21O (centres undefined)	-66	101	-12
O=C(O)c1ccccc1SCC(=O)N1CCN(Cc2ccccc2)CC1	-9	108	5
SMILES	MenB inh	Polio RdRp inh	MbtI inh
O=C(OCc1ccc(-c2cc(C(F)(F)F)cc(C(F)(F)F)c2)o1)c1cccs1	-13	101	19
CN(c1ccc(C(=O)CSc2nnc(-c3ccco3)n2C2CCCCC2)cc1)S(C)(=O)=O	-44	115	-3
O=C(Cn1cnc2ccccc21)Nc1ccccc1	-16	102	-20
CN1C(=O)c2ccccc2C(C(=O)NC2CC2)C1c1cn(C)c2ccccc12 (centres undefined)	2	103	-9
Cn1nnnc1-c1ccco1	9	103	·
O=C1CCCN1c1cccc2ccccc12	14	99	1
Cc1cc(NC(=O)CSc2ccccc2)no1	32*	98	4
O=S(=O)(Nc1ccc(Cl)cc1)c1ccc2oc(=S)[nH]c2c1	-48	91	90*
CC1CN(C(=S)c2ccccc2)CC(C)O1 (centres undefined)	-11	96	68*
O=C(O)CC1C(=O)NC(=Nc2ccccc2)N1c1ccccc1 (centres undefined)	-24	102	-9
O=C(c1ccc2c(c1)OCO2)N1CCCCCCC1	-17	103	2
CS(=O)(=O)N1N=C(c2ccc(Br)cc2)CC1c1nc2ccccc2[nH]1 (centres undefined)	9	·	3
NC(=S)Cc1nc(-c2ccccc2)cs1	-53	97	10
Cc1nc(Cc2nnc(SCc3cn4cccc(C)c4n3)o2)cs1	6	100	1
O=C1c2ccccc2-c2n[nH]c3cccc1c23	-13	99	2
c1ccc(-c2nn3c(C4COc5ccccc5O4)nnc3s2)nc1 (centres undefined)	-35	92	57*
Nc1ncc(N=Nc2cc(C(=O)O)ccc2Cl)s1	-362	94	50
O=C(Cn1cnc2ccccc2c1=O)N1CCCCCC1	33*	100	5
O=C(/C=C/c1ccccc1)Oc1ccccc1	-11	104	5
Cc1c(O)c(CN2CCC(C)CC2)cc2c(-c3ccccc3)cc(=O)oc12	-12	110	·
COCCn1c(C)c(C(=O)O)sc1=S	12	97	10
CCOC(=O)c1c(NC(=O)c2cc(-c3ccc(Br)cc3)on2)sc(C)c1C	·	89*	·
COC(=O)c1ccc(COC(=O)C2CCN(c3ccc(C(F)(F)F)cn3)CC2)cc1	-31	104	31
CCn1c(=S)sc2nc(C)sc21	9	101	101*
COc1ccccc1OCC(O)CN (centres undefined)	-25	100	-13

Compound activity (PubChem)
